Assay outcomes (PubChem BioAssay)
PAX8 inh HTS – inhibitors of PAX8 transcriptional activity in RMG-I cells; RMG-I TPO-luciferase reporter, SteadyGlo, 24 h; inhibition, % at 12.6 µM; 1.2% of 360,000 active;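 active means mean replicate inhibition at least 60% with every replicate also reaching 60%; inconclusive means only one of the two criteria is met; inactive means mean below 60% and not all replicates reaching 60%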;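 further: luciferase light reporting Pax8 driven TPO promoter activity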
Shn3 inh set2 – Schnurri-3 reporter inhibition in Clone20 osteoblasts; 0.52% of 360,000 active; inhibition, % at 12.5 µM; Clone20 osteoblast Shn3 3'UTR firefly luciferase, 24 h;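 active means mean inhibition of at least 75% with every replicate also reaching 75%; inconclusive means mean inhibition at least 75% but some replicate below; inactive means mean inhibition below 75%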
LGR2 inh – Drosophila LGR2 receptor signaling inhibition. inhibition, % at 9.99 µM. AID 720647. 0.35% of 380,000 active. HEK293 LGR2, CRE-luciferase, bursicon-stimulated, 4 h;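 active means drop in luminescence signal, shown as inhibition above about 50% in the replicate tests, limit read from the data, passing the limit was not always enough; inconclusive means probably only some replicates passing the limit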;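 further: agonist challenge used bursicon conditioned medium at about half maximal strength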
CF NFkB inh – cystic fibrosis NF-kB activation inhibition; inhibition, % at 5 µM; KKLEB NF-kB-GFP reporter, PAF-induced, GFP fluorescence overnight; 0.86% of 360,000 active;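 active means at least 50% inhibition at 5 µM, scaled per plate between neutral and stimulator controls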;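 further: PAF is a Pseudomonas aeruginosa culture filtrate used as stimulus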
KKLEB cytotox – reduces viability of KKLEB cystic fibrosis airway cells; AID 602141; 0.36% of 360,000 active; activity change (cytotoxicity), % at 5 µM; KKLEB CF airway cells viability, ATPlite luminescence, overnight; hits give low values; cells stimulated with P. aeruginosa culture filtrate;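 active means corrected activity change at or below -50% at 5 µM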
EWS-Fli inh – EWS/Fli transcriptional activity inhibition. A673 NR0B1-luciferase reporter, viability-normalised. inhibition, % at 12.6 µM. 0.67% of 350,000 active;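 active means mean inhibition of at least 50% after viability correction, with every replicate also passing that limit; inconclusive means mean reaches 50% but only one of two replicates passes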;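 further: firefly luciferase signal divided by Alamar Blue viability fluorescence both relative to DMSO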
Each line names hits and unclear results; the compound was inactive in the other large screens. A selection: hits, their analogues and other compounds. The true share with any hit is near 2%.

O=C(Nc1ccc2c(c1)OCO2)C1Cc2c(-c3ccc4c(c3)OCO4)ccnc2O1 (centres undefined)	EWS-Fli inh 53
CC(=O)c1cccc(-c2ccnc3c2CC(C(=O)NCc2ccc(F)c(F)c2)O3)c1 (centres undefined)	PAX8 inh HTS inconclusive, EWS-Fli inh 65
C[C@@H]1CCCCO[C@@H](CN(C)Cc2ccncc2)[C@H](C)CN([C@@H](C)CO)C(=O)c2cc(NC(=O)CCCCCC(=O)Nc3ccccc3N)ccc2O1	none (no result: Shn3 inh set2, CF NFkB inh, KKLEB cytotox)
O=C1C(Nc2ccc(O)cc2)=C/C(=N/S(=O)(=O)c2cccs2)c2ccccc21	PAX8 inh HTS 101, Shn3 inh set2 100, LGR2 inh 100, CF NFkB inh 93, KKLEB cytotox -65
O=C(Nc1ccc(S(=O)(=O)N2CCOCC2)cc1)c1cc(-c2cc(Cl)ccc2O)n[nH]1	PAX8 inh HTS 76.5, LGR2 inh inconclusive, EWS-Fli inh 58.7
c1ccc(-c2noc(-c3ccc4ccccc4c3)n2)nc1	Shn3 inh set2 88.6, KKLEB cytotox -90.7 (no result: PAX8 inh HTS, LGR2 inh, EWS-Fli inh)
CCCCCCCCC[n+]1cccc2c3ccccc3ccc21	Shn3 inh set2 89.2 (no result: PAX8 inh HTS, LGR2 inh, EWS-Fli inh)
COC(=O)c1cccc2c1-c1ccccc1/C2=N/O	CF NFkB inh 72.5 (no result: PAX8 inh HTS, LGR2 inh, EWS-Fli inh)
CCn1cc(C(c2ccccc2)C(C(C)=O)[N+](=O)[O-])c2ccccc21 (centres undefined)	none
O=C1NC(c2ccc(Cl)cc2)Nc2ccccc21 (centres undefined)	none
Cc1ccc2nc(NNC(=O)c3ccc(S(=O)(=O)N4CCc5ccccc5C4)cc3)sc2c1	PAX8 inh HTS 89.8, Shn3 inh set2 93.6
Cc1ccnc(NC(=O)c2cc3ccccc3o2)c1	LGR2 inh 77, EWS-Fli inh 75
O=C(Nc1ccc2nc(-c3ccccc3)[nH]c2c1)c1ccco1	none (no result: LGR2 inh, EWS-Fli inh)
C[C@@H]1CN([C@@H](C)CO)S(=O)(=O)c2ccc(-c3cccc(C(=O)N(C)C)c3)cc2O[C@H]1CN(C)Cc1ccc2c(c1)OCO2	none (no result: Shn3 inh set2, CF NFkB inh, KKLEB cytotox)
CCn1c2ccccc2c2cc(NC(=O)COC(=O)c3ccc(O)cc3)ccc21	none
CC(=O)Nc1cccc(-c2ccnc3c2CC(C(=O)NCc2cccs2)O3)c1 (centres undefined)	EWS-Fli inh 72
CCC(=O)N1[C@@H]2c3ccc(C4=CCCC4)c(=O)n3C[C@@H]2[C@@H](CO)[C@@H]1C(=O)NCc1ccccc1	none (no result: Shn3 inh set2, CF NFkB inh, KKLEB cytotox)
O=C1CSC(c2ccc3c(c2)OCO3)N1c1ccc(Oc2ccccc2)cc1 (centres undefined)	KKLEB cytotox -97 (no result: LGR2 inh, EWS-Fli inh)
C[C@@H]1CN([C@H](C)CO)C(=O)c2cc(NC(=O)Cc3ccccc3)ccc2O[C@@H](C)CCCCO[C@@H]1CN(C)Cc1ccc(C(=O)O)cc1	none (no result: Shn3 inh set2, CF NFkB inh, KKLEB cytotox)
O=C(c1cccc(S(=O)(=O)N2CCN(c3ccc(F)cc3)CC2)c1)N1CCCC(C(F)(F)F)C1 (centres undefined)	Shn3 inh set2 92
C[C@H](CO)N1C[C@H](C)[C@H](CN(C)C(=O)Nc2ccc3c(c2)OCO3)Oc2ncc(-c3ccccc3)cc2C1=O	none (no result: Shn3 inh set2, CF NFkB inh, KKLEB cytotox)
O=C(C[C@H]1CC[C@@H]2[C@H](COC[C@@H](O)CN2CC2CCCCC2)O1)NCc1ccc(Cl)cc1	none (no result: Shn3 inh set2, CF NFkB inh, KKLEB cytotox)
CO[C@H]1CN(C)C(=O)c2ccc(NC(=O)C3CCCC3)cc2OC[C@@H](C)N(C(=O)CC2CC2)C[C@H]1C	none (no result: Shn3 inh set2, CF NFkB inh, KKLEB cytotox)
Brc1ccc(-c2nc(N/N=C/c3cccnc3)c3ccccc3n2)cc1	KKLEB cytotox -70 (no result: PAX8 inh HTS, LGR2 inh, EWS-Fli inh)
CCOC(=O)c1ccccc1N/C=C/C(=O)c1cccs1	none
COc1ccc2c3c([nH]c2c1)[C@H](CO)N(Cc1ccc(Cl)cc1)CC31CCN(Cc2ccccc2)CC1	none (no result: PAX8 inh HTS, Shn3 inh set2, CF NFkB inh, KKLEB cytotox)
C/C=C/c1ccc([C@@H]2[C@H](CO)N3C(=O)CN(S(=O)(=O)c4cccc(F)c4)C[C@@H]23)cc1	none (no result: PAX8 inh HTS, Shn3 inh set2, CF NFkB inh, KKLEB cytotox)
O=C(NCc1ccccc1)c1sc(=S)n2c1[nH]c(=O)c1ccccc12	CF NFkB inh 51 (no result: LGR2 inh, EWS-Fli inh)
Cc1cn([C@@H](CCCCNC(=O)OC(C)(C)C)C(=O)NCCCCCCCCCCC(=O)N2CCN(C(=O)OC(C)(C)C)CC2)nn1	Shn3 inh set2 90 (no result: PAX8 inh HTS, LGR2 inh, EWS-Fli inh)
O=C(C1CCCCC1)N1CC(=O)N2[C@@H](CO)[C@@H](c3ccc(C#CCc4ccccc4)cc3)[C@@H]2C1	none (no result: PAX8 inh HTS, Shn3 inh set2, CF NFkB inh, KKLEB cytotox, EWS-Fli inh)
C[C@@H]1CN([C@H](C)CO)C(=O)c2cc(NC(=O)CCN3CCOCC3)ccc2O[C@@H]1CN(C)CC1CC1	none (no result: PAX8 inh HTS, Shn3 inh set2, CF NFkB inh, KKLEB cytotox)
CN1CCN(C(=O)C[C@@H]2CC[C@H](NC(=O)c3ccc4c(c3)OCO4)[C@@H](CO)O2)CC1	none (no result: Shn3 inh set2, CF NFkB inh, KKLEB cytotox)
C[C@@H]1CCCCO[C@@H](CN(C)C(=O)C2CCCCC2)[C@H](C)CN([C@@H](C)CO)C(=O)c2cc(NS(=O)(=O)c3ccc(Cl)cc3)ccc2O1	PAX8 inh HTS 81 (no result: Shn3 inh set2, CF NFkB inh, KKLEB cytotox)
O=C(NCCc1c[nH]c2ccccc12)C(=O)c1c[nH]c2ccccc12	none
